Measured values published in PubChem BioAssay (EPA / NIEHS).
Inconclusive results are not listed. A structure can be active in one record and inactive in another. Calls of active or inactive are those of the source. How the source made its calls, unless noted: active means hit-call score of the fitted dose curve at least 0.9, where 1 is the maximum; inactive means score below 0.9.

Legend:
[1] = molecular target: Retinoic acid receptor RXR-alpha (Homo sapiens) (UniProt P19793); assay: ATG_RXRa_TRANS: Attagene TRANS-FACTORIAL HepG2 Assay for human Retinoid X Receptor alpha (RXRa) (AID 2283012; active means hit-call score of the fitted dose curve at least 0.9, where 1 is the maximum)
Chain of Retinoic acid receptor RXR-alpha (Homo sapiens) (P19793 whole entry, looked up, the tested form may be a part): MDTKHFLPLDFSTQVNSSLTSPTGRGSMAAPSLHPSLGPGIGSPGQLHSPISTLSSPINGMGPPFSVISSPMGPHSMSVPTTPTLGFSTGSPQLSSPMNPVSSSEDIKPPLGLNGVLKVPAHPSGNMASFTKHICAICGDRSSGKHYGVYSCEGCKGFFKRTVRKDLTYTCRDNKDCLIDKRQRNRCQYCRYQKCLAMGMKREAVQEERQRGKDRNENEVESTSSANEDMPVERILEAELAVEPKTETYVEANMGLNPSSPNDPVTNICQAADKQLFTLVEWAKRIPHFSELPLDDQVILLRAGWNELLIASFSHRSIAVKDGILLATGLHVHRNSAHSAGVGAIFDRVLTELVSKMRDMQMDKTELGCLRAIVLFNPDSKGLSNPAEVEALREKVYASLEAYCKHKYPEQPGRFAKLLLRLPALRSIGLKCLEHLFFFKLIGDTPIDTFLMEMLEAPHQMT
Summary of the method: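 Transient transfection of human HepG2 with multiple GAL4-UAS reporter constructs; 24 h compound exposure; total RNA isolated, reverse-transcribed, PCR-amplified, 6-FAM labelled, HpaI-cut, resolved by capillary electrophoresis. Positive-direction fit versus DMSO.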

[2] = molecular target: human Retinoid X Receptor beta (RXRb), RXRB (gene 6257) (UniProt P28702); assay: ATG_RXRb_TRANS: Attagene TRANS-FACTORIAL HepG2 Assay for human Retinoid X Receptor beta (RXRb) (AID 2283013; active means hit-call score of the fitted dose curve at least 0.9, where 1 is the maximum)
Chain of human Retinoid X Receptor beta (RXRb), RXRB (gene 6257) (P28702 whole entry, looked up, the tested form may be a part): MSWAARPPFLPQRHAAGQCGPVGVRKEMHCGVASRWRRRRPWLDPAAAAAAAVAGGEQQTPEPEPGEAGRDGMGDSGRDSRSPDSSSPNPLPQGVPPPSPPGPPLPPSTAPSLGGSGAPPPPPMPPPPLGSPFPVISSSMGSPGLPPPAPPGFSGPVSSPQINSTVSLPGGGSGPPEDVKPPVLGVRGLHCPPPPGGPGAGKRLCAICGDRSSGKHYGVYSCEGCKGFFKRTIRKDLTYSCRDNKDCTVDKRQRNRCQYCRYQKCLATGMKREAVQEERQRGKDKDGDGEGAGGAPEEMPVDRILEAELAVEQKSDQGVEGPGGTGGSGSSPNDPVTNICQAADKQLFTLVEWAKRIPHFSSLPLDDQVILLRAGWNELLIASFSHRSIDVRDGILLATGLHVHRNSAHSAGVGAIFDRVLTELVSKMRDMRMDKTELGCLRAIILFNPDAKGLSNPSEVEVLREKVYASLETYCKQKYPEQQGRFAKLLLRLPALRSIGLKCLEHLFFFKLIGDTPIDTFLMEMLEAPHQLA
Summary of the method: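 Transfect HepG2 with GAL4-UAS multi-reporter constructs (chimeric NR-Gal4, TRANS format); dose compound 24 h; isolate RNA, RT-PCR, FAM primer extension, HpaI digest; quantify by capillary electrophoresis; positive direction vs DMSO.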

[3] = read-out: E-selectin (Homo sapiens) (UniProt P16581); assay: BSK_3C_Eselectin: BioMAP Diversity Plus: 3C Assay for Eselectin Biomarker Activity (AID 2283015); conditions: primary human endothelial cells (HUVEC); actives raise or lower the signal
Summary of the method: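 HUVEC, 3C stimulation; compound exposure 24 h; E-selectin by ELISA; gain- or loss-of-signal fitted bidirectionally vs DMSO baseline.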

[4] = read-out: Interleukin-1 alpha (IL1a), IL1A (gene 3552); assay: BSK_BE3C_IL1a: BioMAP Diversity Plus: BE3C Assay for Interleukin-1 alpha (IL1a) Biomarker Activity (AID 2283016); conditions: primary human bronchial epithelial cells; actives raise or lower the signal
Summary of the method: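 BE3C primary human bronchial epithelium; cpd 24 h; IL-1a by ELISA; bidirectional fit vs DMSO; parallel SRB (0.1% SRB, 10% TCA fix, 560 nm) for cytotoxicity.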

[5] = read-out: Monocyte Chemoattractant Protein-1 (MCP1), CCL2 (gene 6347); assay: BSK_4H_MCP1: BioMAP Diversity Plus: 4H Assay for Monocyte Chemoattractant Protein-1 (MCP1) Biomarker Activity (AID 2283018); conditions: primary human endothelial cells (HUVEC); actives raise or lower the signal
Summary of the method: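 ELISA read-out of MCP-1 from human vascular endothelial primary cells taken at 24 hours after compound exposure. Activity was fitted in both directions relative to DMSO, which served as negative control.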

[6] = read-out: Human Leukocyte Antigen - DR isotype (HLADR), HLA-DRA (gene 3122); assay: BSK_3C_HLADR: BioMAP Diversity Plus: 3C Assay for Human Leukocyte Antigen - DR isotype (HLADR) Biomarker Activity (AID 2283019); conditions: primary human endothelial cells (HUVEC); actives raise or lower the signal
Summary of the method: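 HUVEC, 3C stimulation, 24 h post-dose; HLA-DR by ELISA; bidirectional curve fit vs DMSO baseline; gain or loss of signal scored.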

[7] = read-out: Interleukin-8 (IL8), CXCL8 (gene 3576); assay: BSK_3C_IL8: BioMAP Diversity Plus: 3C Assay for Interleukin-8 (IL8) Biomarker Activity (AID 2283020); conditions: primary human endothelial cells (HUVEC); actives raise or lower the signal
Summary of the method: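 ELISA read-out of IL-8 from human umbilical vein endothelium, measured 24 h after chemical dosing. Activity is expressed relative to DMSO negative control, with both increases and decreases fitted.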

[8] = read-out: Monokine induced gamma interferon (MIG), CXCL9 (gene 4283); assay: BSK_3C_MIG: BioMAP Diversity Plus: 3C Assay for Monokine induced gamma interferon (MIG) Biomarker Activity (AID 2283021); conditions: primary human endothelial cells (HUVEC); actives raise or lower the signal;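 on AC50: MIG protein level measured by immunoassay in the treated endothelial cultures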
Summary of the method: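 Read-out is ELISA detection of MIG on human umbilical vein endothelial cells, taken 24 h after dosing. Gain or loss of signal was scored relative to DMSO controls using bidirectional curve fitting.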

[9] = read-out: Monocyte Chemoattractant Protein-1 (MCP1), CCL2 (gene 6347); assay: BSK_3C_MCP1: BioMAP Diversity Plus: 3C Assay for Monocyte Chemoattractant Protein-1 (MCP1) Biomarker Activity (AID 2283017); conditions: primary human endothelial cells (HUVEC); actives raise or lower the signal
Summary of the method: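 HUVEC, 3C system; 24 h chemical exposure; MCP-1 by ELISA; bidirectional curve fit vs DMSO baseline.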

[10] = molecular target: human Thyroid Receptor alpha (THRa1), THRA (gene 7067) (UniProt P10827); assay: ATG_THRa1_TRANS: Attagene TRANS-FACTORIAL HepG2 Assay for human Thyroid Receptor alpha (THRa1) (AID 2283014; active means hit-call score of the fitted dose curve at least 0.9, where 1 is the maximum)
Chain of human Thyroid Receptor alpha (THRa1), THRA (gene 7067) (P10827 whole entry, looked up, the tested form may be a part): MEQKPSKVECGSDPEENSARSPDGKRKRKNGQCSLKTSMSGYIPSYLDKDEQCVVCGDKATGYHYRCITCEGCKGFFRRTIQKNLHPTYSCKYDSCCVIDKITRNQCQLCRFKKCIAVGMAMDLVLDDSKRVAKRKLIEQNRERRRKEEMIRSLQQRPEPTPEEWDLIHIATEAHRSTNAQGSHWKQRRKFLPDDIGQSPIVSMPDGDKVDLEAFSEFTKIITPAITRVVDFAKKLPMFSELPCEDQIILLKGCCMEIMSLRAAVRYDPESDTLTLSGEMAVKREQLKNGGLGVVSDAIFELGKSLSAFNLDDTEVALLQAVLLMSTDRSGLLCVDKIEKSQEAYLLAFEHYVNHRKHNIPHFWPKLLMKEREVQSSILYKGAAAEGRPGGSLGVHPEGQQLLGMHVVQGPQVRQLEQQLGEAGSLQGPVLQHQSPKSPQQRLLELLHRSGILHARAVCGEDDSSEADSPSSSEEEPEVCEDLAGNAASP
Summary of the method: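 Transient HepG2 transfection, NR-Gal4 chimera driving GAL4-UAS reporters; 24 h compound exposure; total RNA, oligo(dT) RT, PCR, fluorescent primer extension, capillary electrophoresis. Upward direction vs DMSO control.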

Measured: AC50

Chain of E-selectin (Homo sapiens) (P16581 whole entry, looked up): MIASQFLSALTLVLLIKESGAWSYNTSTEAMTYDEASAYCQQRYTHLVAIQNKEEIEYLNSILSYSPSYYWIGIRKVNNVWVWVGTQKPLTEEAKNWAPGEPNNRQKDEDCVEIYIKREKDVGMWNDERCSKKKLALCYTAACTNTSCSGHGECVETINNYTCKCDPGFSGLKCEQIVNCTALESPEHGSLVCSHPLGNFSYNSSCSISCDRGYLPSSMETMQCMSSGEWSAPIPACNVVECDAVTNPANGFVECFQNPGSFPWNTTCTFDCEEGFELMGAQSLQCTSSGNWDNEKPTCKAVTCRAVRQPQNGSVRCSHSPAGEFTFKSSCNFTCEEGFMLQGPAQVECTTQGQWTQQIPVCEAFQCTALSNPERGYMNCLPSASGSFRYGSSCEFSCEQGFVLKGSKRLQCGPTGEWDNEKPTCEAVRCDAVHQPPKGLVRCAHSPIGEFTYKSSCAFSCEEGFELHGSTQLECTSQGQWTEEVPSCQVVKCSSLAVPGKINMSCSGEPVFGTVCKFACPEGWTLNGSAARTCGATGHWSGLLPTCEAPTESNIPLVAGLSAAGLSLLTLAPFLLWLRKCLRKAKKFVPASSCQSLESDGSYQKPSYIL

COC(=O)CCCCC(=O)OC
not listed: [9] | [10]
inactive: all other assays above

CCCCCCCCOC(=O)CCCCCCCCC(=O)OCCCCCCCC
not listed: [9] | [10]
inactive: all other assays above

CC(C)(C)c1cccc(C(C)(C)C)c1O
active: [1] 68.8 µM | [2] 33.5 µM
not listed: [9] | [10]
inactive: all other assays above

CC(C)(C)c1ccc(O)c(C(C)(C)C)c1
active: [1] 7.27 µM | [2] 3.2 µM | [3] 10.3 µM | [4] 33.7 µM | [5] 10 µM | [6] 8.06 µM | [7] 12.9 µM | [8] 14.7 µM

CN(C)C=O
active: [1] 4.99 µM | [2] 0.74 µM
not listed: [10]
inactive: all other assays above

OC1CCCCC1
inactive: all assays above

CC(O)C(=O)O (centres undefined)
inactive: [1] | [2]

CCCCCCCCCCCCc1ccccc1S(=O)(=O)O
active: [2] 9.1 µM | [4] 14.3 µM
not listed: [10]
inactive: all other assays above

O=c1c(-c2ccc(O)cc2)coc2cc(O)ccc12
active: [5] 13.8 µM | [6] 27.1 µM
not listed: [10]
inactive: all other assays above

CCCCCCCC(=O)O
not listed: [9] | [10]
inactive: all other assays above

OC1CCC(C2CCCCC2)CC1 (centres undefined)
not listed: [9] | [10]
inactive: all other assays above

Nc1cccc2c(N)cccc12
not listed: [10]
inactive: all other assays above

Cc1ccc(S(=O)(=O)O)c(C)c1
active: [2] 58.6 µM
inactive: [1] | [2]

CC[C@H](c1ccc(O)cc1)[C@@H](CC)c1ccc(O)cc1
inactive: [1]
active: [2] 3.79 µM [middle of 4 runs] | [3] 34.8 µM | [4] 24.3 µM | [5] 20 µM | [6] 20.9 µM | [7] 33.6 µM | [8] 37.4 µM

c1ccc2c(c1)Cc1ccccc1-2
active: [2] 61.7 µM
not listed: [10]
inactive: all other assays above

CCCCCCCCCCCCCCCS(=O)(=O)Oc1ccccc1
not listed: [9]
inactive: all other assays above

C[C@@H]1C[C@H]2[C@@H]3CCC4=CC(=O)C=C[C@]4(C)[C@@]3(F)[C@@H](O)C[C@]2(C)[C@@]1(O)C(=O)COP(=O)(O)O
not listed: [9]
inactive: all other assays above
